Source: PubChem BioAssay (NCI)
About 83,000 compounds went through this panel and 20% of them were active in at least one assay; those are over-represented in the sample as a whole.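 How to read the values: 0–100, growth inhibition (40 = 60% inhibited); 0, no net growth; -100 to 0, cell death (-40 = 40% of starting cells died; -100 = all dead).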 Calls of active or inactive are those of the source. How the source made its calls: active means growth percent below 10; inactive means the rest.

Each molecule was assayed on HL-60(TB) leukemia (assay: NCI-60 one-dose screen, 48 h (100 = growth as untreated, 0 = no growth, -100 = all killed)). Conditions: 10 µM unless noted.

| Structure (SMILES) | growth |
| --- | --- |
| Cn1cc(-c2cc3nc(-c4cn(C)c5ncccc45)cc(N)n3n2)c2cc(F)ccc21 | 7.11% (active) |
| CC(C)C1=C[C@@]23CC[C@@H]4[C@](C)(CCC[C@]4(C)C(=O)NCc4ccccc4)[C@H]2C[C@@H]1[C@H]1C(=O)CCC(=O)[C@H]13 | 53.5% (inactive) |
| CSc1ccccc1NC(=O)c1ccc2nn(/C(C#N)=C/c3ccccn3)nc2c1 | -12.8% (active) |
| O=C(/C=C/c1ccc(O)c(O)c1)NC1CCOC1O (centres undefined) | 99.1% (inactive) |
| COc1ccc(OC)c(/C=N/NC(=O)c2ccc3nc(-c4ccc(Cl)cc4)[nH]c3c2)c1 | 87.1% (inactive) |
| C[C@H](NC(=O)c1ccc2c(-c3ccc(C(F)(F)F)cc3)cccc2c1)c1ccccn1 | 23% (inactive) |
| O=C1N/C(=N\c2nccs2)S/C1=C\c1cccs1 | 25.1% (inactive) |
| N#CC1=C(c2ccco2)Nc2c(c(-c3ccccc3)nn2-c2ccccc2)C12C(=O)Nc1ccc(Cl)cc12 (centres undefined) | 43.8% (inactive) |
| Cc1ccc2nc(COc3ccc(C(=O)NNC(=S)NC(=O)c4ccccc4)cc3)[nH]c2c1 | 70.7% (inactive) |
| CS(=O)(=O)Nc1cncc(-c2ccc3ncnc(NCc4ccccc4)c3c2)c1 | 54.6% (inactive) |
| COC[C@@H](CC(C)C)N=C1NC(=O)/C(=C/c2ccc3ncsc3c2)N1 | 1.21% (active) |
| CCN(CC)c1ccc(/C=N/Nc2nc(-c3ccc(C)cc3)cs2)c(O)c1 | 70% (inactive) |
| Cc1noc2c(Cc3ccc([N+](=O)[O-])cc3)nn(CC(=O)N/N=C/c3ccc(Br)cc3)c(=O)c12 | 95.4% (inactive) |
| Cc1cc(C)c2[nH]c(=O)c(C(c3nnnn3Cc3ccc4c(c3)OCO4)N3CCN(C)CC3)cc2c1 (centres undefined) | 129% (inactive) |
| NS(=O)(=O)c1ccc(N=Nc2c(O)n(CC(=O)Nc3ccccc3)c3ccccc23)cc1 | 48.7% (inactive) |
| COc1c(F)ccc(C(=O)Nc2ccc3nc(NC(=O)C4CCCN(S(=O)(=O)c5ccc(Br)s5)C4)sc3c2)c1F (centres undefined) | 80.6% (inactive) |
| O=C(Nc1ccc(Cl)c(C(F)(F)F)c1)N1CCN(c2cc(-c3cn(-c4ccccc4)nc3-c3cccc(O)c3)ccn2)CC1 | -34.3% (active) |

| Structure (SMILES) | growth |
| --- | --- |
| CCCSc1nc(NCCc2c[nH]c3ccccc23)c(C#N)c(-c2ccccc2)n1 | 70.4% (inactive) |
| COc1cc(C2CC(c3ccc(S(=O)(=O)NCCNc4nc(N(C)C)nc(N5CCOCC5)n4)cc3)=Nc3c(N)nc(N)nc3N2)cc(OC)c1OC (centres undefined) | 93.6% (inactive) |
| CC1=C(C(=O)OC(C)C)C(c2cccc(O)c2)NC(=S)N1 (centres undefined) | 99.2% (inactive) |
| O=C(NO)c1ccc(Cn2ccc3c(Nc4ccccc4)ncnc32)cc1 | 0.922% (active) |
| Brc1ccc(/C=C/c2n(Cc3ccc4ccccc4c3)c3ccccc3[n+]2Cc2ccc3ccccc3c2)cc1 | -48.7% (active) |
| COc1ccc2nc(Cl)c(-c3cc(-c4ccccc4)nc(=S)[nH]3)cc2c1 | 19.6% (inactive) |
| CS(=O)(=O)Nc1ccc(-c2ccc3c(c2)ncn3-c2ccc(NC(=O)Nc3ccc(Cl)c(C(F)(F)F)c3)cc2)cc1 | -42.4% (active) |
| CC1=C(C(=O)c2ccccc2)C(c2ccc(-n3cncn3)cc2)n2c(nc3ccccc32)N1 (centres undefined) | 86.9% (inactive) |
| COc1cc(-c2cc(-c3cccc(OCC(=O)O)c3)[nH]c(=O)c2C#N)cc(OC)c1OC | 80.6% (inactive) |
| COc1ccc(NC(=O)CSc2nnc(-c3ccc(-c4nc5ccc(Cl)cc5[nH]4)cc3)o2)cc1 | 61.5% (inactive) |
| Clc1ccc(-c2ccc(OCCCN3CCN(c4ccncc4)CC3)cc2)cc1 | -13.9% (active) |
| CSc1ccccc1NC(=O)c1ccc2nnn(/C(C#N)=C/c3ccccn3)c2c1 | -31.5% (active) |
| O=C(c1ccc(O)cc1)C1[C@H](c2ccccc2Br)[C@@H](c2ccccc2)NC12C(=O)Nc1ccc(Br)cc12 (some centres undefined) | 33.6% (inactive) |
| CCOC(=O)C1=C(N)N(c2ccc(C)cc2)C2=C(C(=O)CC(C)(C)C2)C1c1ccccc1OC (centres undefined) | 98.9% (inactive) |
| COc1ccc(N2N=C(c3ccc4c(c3)OCO4)CC2c2cccc(NC(=O)CCNS(=O)(=O)c3ccc(Cl)cc3)c2)cc1 (centres undefined) | 34.4% (inactive) |
| COc1c(B(O)O)cc(F)cc1-c1nc2c(F)cc3[nH]ncc3c2c2c1CCCC2 | 1.83% (active) |
| O=c1oc2ccc(-c3ccc(F)cc3F)cc2c(=O)n1-c1ccc(Cl)c(C(F)(F)F)c1 | 1.38% (active) |
